Assay outcomes (PubChem)
Hits are enriched below; roughly 12% of the tested compounds scored in any of these assays.
Shiga inhibitor – Shiga toxin inhibition | Vero cells, Shiga toxin protein synthesis inhibition reporter | inhibition, % at 38.7 µM | 290,000 tested, 9.2% active | AID 2315; in the data active means inhibition mostly above about 28%, no sharp cut-off; inactive means mostly below about 43%; further: 0% is about no effect
Cycloheximide cs – counter-screen for Shiga toxin inhibitors: cycloheximide protein synthesis inhibition | cell reporter, cycloheximide protein synthesis inhibition counterscreen | max response, % | 300,000 tested, 12% active; in the data active means max response mostly above about 13%, no sharp cut-off; inactive means mostly below about 14%; further: read at 38.3 µM for the half of the compounds with a filed dose; 0% is about no effect
MARV entry inh – blocks Marburg virus binding to or entry into cells. Potency, µM (highest dose often 37.8 µM), for inactives: top-dose activity change, negative = inhibition, most hits filed as inhibitors. Marburg virus pseudotyped entry inhibition, cell reporter. 300,000 tested, 1.8% active. AID 540276; calls by dose curve; tested in HEK293 cells; further: potency means the concentration at half of the fitted maximal effect; on the % scale 0 is the no-effect control and ±100 the full control effect
Lassa entry inh – Lassa virus entry inhibition; Potency, µM (doses to about 37.9 µM), for inactives: at the highest dose activity change, negative = inhibition, usual class: inhibitors; 300,000 tested, 1.2% active; Lassa virus pseudotype entry inhibition, cell reporter; AID 540256; calls by dose curve; tested in HEK293 cells; further: potency means the concentration at half of the fitted maximal effect; on the % scale 0 is the no-effect control and ±100 the full control effect; nearly all actives have a fitted effect of over 50% in size
Numbers without * were called inactive; [ ] = dose if it differs, or a comment.

For O=Cc1cc(N=Nc2ccccc2Cl)ccc1O the results were Shiga inhibitor 29.0 and Cycloheximide cs 33.7*.
Screening Cn1nc(C(=O)Nc2ccc(Cl)cc2)cc1C(=O)Nc1ccc(Cl)cc1 returned Shiga inhibitor 6.8 and Cycloheximide cs -2.0.
Screening C/C(=N\NC(=O)c1c[nH]c2ccccc12)c1ccccn1 returned Shiga inhibitor 146.9*, Cycloheximide cs 31.9*, MARV entry inh inconclusive and Lassa entry inh 2µM*.
Screening Cc1ccc(NC(=S)NC(=O)C2CCC2)cc1C returned Shiga inhibitor 101.0*, Cycloheximide cs 52.8*, MARV entry inh -4.7%[46.1 µM] and Lassa entry inh inconclusive.
For CCc1cc(=O)oc2c(C)c(OCC(=O)N3CCC(C(=O)O)CC3)ccc12 the results were Shiga inhibitor -9.9 and Cycloheximide cs -3.9.
`CCCn1c(SCC(=O)Nc2cc(S(=O)(=O)N(C)C)ccc2OC)n[nH]c1=O` gave Shiga inhibitor -5.5 and Cycloheximide cs -1.9.
Screening O=C1CN(C(=O)Cc2ccccc2)C(c2ccc(F)cc2)c2cc(Br)ccc2N1 (stereo not drawn) returned MARV entry inh 10µM* and Lassa entry inh inconclusive.
Screening CN(C)CCCNc1nc2sc3c(c2c(=O)n1CCc1ccccc1)CCCCC3 returned Shiga inhibitor -9.7, Cycloheximide cs 1.7, MARV entry inh 7.08µM* and Lassa entry inh inconclusive.
Cc1ccc(NC2=C(NCCO)C(=O)c3ccccc3C2=O)cc1 was read as Shiga inhibitor 86.8*, Cycloheximide cs 32.3*, MARV entry inh inconclusive and Lassa entry inh inconclusive.
`CCCC(=O)NC(=S)Nc1ccc(NC(=O)C(C)C)c(OC)c1` gave Shiga inhibitor 1.9 and Cycloheximide cs -0.2.
Screening COc1ccc(-c2csc(NC(=O)CSc3n[nH]c(C)n3)n2)cc1 returned Shiga inhibitor 107.6*, Cycloheximide cs 31.2*, MARV entry inh -8.7%[46.1 µM] and Lassa entry inh -22.9%[46.1 µM].
`Cc1nn(-c2ccccc2)c(C)c1-c1ccccc1O` gave Shiga inhibitor 39.0 and Cycloheximide cs 10.9.
Screening O=C(NCc1ccco1)c1ccc2ccccc2n1 returned Shiga inhibitor -4.5, Cycloheximide cs -1.8, MARV entry inh 5.9%[46.1 µM] and Lassa entry inh -14.8%.
`Cc1[nH]c2ccccc2c1/C=N/NC(=O)c1ccc(N)cc1` gave Shiga inhibitor 6.0 and Cycloheximide cs 20.0.
`COc1ccc(Br)cc1/C=N/NC(=O)c1cc(Br)ccc1O` gave Shiga inhibitor 21.7 and Cycloheximide cs -2.2.
Screening CCC[C@H](CCC(=O)Nc1ccc(C(=O)OCC)cc1)C(=O)O returned MARV entry inh -6.4%.
`O=C1c2cccc3cc([N+](=O)[O-])cc(c23)C(=O)N1c1nncs1` gave MARV entry inh -6.6%[46.1 µM] and Lassa entry inh 22.6%[46.1 µM].
`COC(=O)c1c(C)[nH]c(C)c1-c1ccccc1Cl` gave Shiga inhibitor 20.8, Cycloheximide cs 6.0, MARV entry inh -6.4% and Lassa entry inh 14.8%.
`CCOC(=O)CCCNC(=O)CSc1nc2ccc(OCC)cc2[nH]1` gave Shiga inhibitor -3.8, Cycloheximide cs 5.1, MARV entry inh -22.0%[46.1 µM] and Lassa entry inh -13.1%.
`COc1ccc(-c2cn3cccnc3n2)cc1F` gave Shiga inhibitor 51.3*, Cycloheximide cs 43.8*, MARV entry inh inconclusive and Lassa entry inh inconclusive.
`O=C1OCc2ccc(NC(=O)C3CC3)cc21` gave Shiga inhibitor 15.5, Cycloheximide cs 3.2, MARV entry inh inconclusive and Lassa entry inh 8.8%.
Screening Cc1nc(-c2ccc(S(=O)(=O)N3CCN(C4c5ccccc5-c5ccccc54)CC3)s2)cs1 returned Shiga inhibitor 93.7*, Cycloheximide cs 29.7*, MARV entry inh inconclusive and Lassa entry inh 1.0%.
CN(C)c1ccc(/C=C2/NC(=O)NC2=O)cc1 was read as Shiga inhibitor active, Cycloheximide cs 25.3*, MARV entry inh 3.8% and Lassa entry inh 6.6%.
Screening Cc1nn(-c2ccc(Cl)nn2)c(=O)c2ccccc12 returned Shiga inhibitor 49.3, Cycloheximide cs 26.5*, MARV entry inh inconclusive and Lassa entry inh 24.5%.
Screening COc1ccc(CNC(=O)Nc2cccc(Cl)c2)cc1 returned Shiga inhibitor 46.3*, Cycloheximide cs 42.8*, MARV entry inh 5.4%[46.1 µM] and Lassa entry inh 3.7%[46.1 µM].
CSc1ccc(-c2nnn(Cc3ccc(Br)cc3)n2)cc1 was read as Shiga inhibitor 45.2, Cycloheximide cs 36.2*, MARV entry inh 15.1%[46.1 µM] and Lassa entry inh inconclusive.
For Cc1ccc(S(=O)(=O)N2CCOCC2)cc1NC(=O)CNC1CCCC1 the results were Shiga inhibitor 26.4, Cycloheximide cs -0.2, MARV entry inh -8.1% and Lassa entry inh -10.4%.
For O=C(Cc1ccccc1)Nc1cccc(-c2nnc(-c3ccco3)o2)c1 the results were Shiga inhibitor 85.8*, Cycloheximide cs 29.8*, MARV entry inh 0.3% and Lassa entry inh -1.5%.
For O=C(NNC(=O)c1ccccc1-c1ccccc1C(=O)O)c1ccccc1 the results were Shiga inhibitor -3.2, Cycloheximide cs -2.9, MARV entry inh 13.2%[46.1 µM] and Lassa entry inh -1.0%[46.1 µM].
S=C(NCCc1ccc(Cl)cc1)NC1CCCCC1 was read as Shiga inhibitor 103.0*, Cycloheximide cs 55.6*, MARV entry inh inconclusive and Lassa entry inh inconclusive.
CC/C(=N\NC(=O)c1ccccc1)c1c(O)n(Cc2ccccc2)c(=O)[nH]c1=O was read as Shiga inhibitor 53.5*, Cycloheximide cs 57.4*, MARV entry inh inconclusive and Lassa entry inh -27.9%[46.1 µM].
For Cc1ccnc(SCc2cn3c(C)cccc3n2)n1 the results were Shiga inhibitor 59.2, Cycloheximide cs 26.1*, MARV entry inh 6.6%[46.1 µM] and Lassa entry inh 3.1%.
Screening CCOC(=O)CCSc1nc(C)c2cc(C)ccc2n1 returned Shiga inhibitor 75.4*, Cycloheximide cs 30.4*, MARV entry inh 8.4% and Lassa entry inh inconclusive.
`COC(=O)c1ccccc1NC(=O)CSc1nc2nc(C)cc(C)n2n1` gave MARV entry inh -4.0%[46.1 µM] and Lassa entry inh 12.8%[46.1 µM].
`COc1ccc(NC(=O)CN(C)CC(=O)Nc2ccc(Cl)c(S(=O)(=O)N(C)C)c2)cc1` gave Shiga inhibitor 44.6, Cycloheximide cs 1.1, MARV entry inh -6.9%[46.1 µM] and Lassa entry inh 1.2%[46.1 µM].
Screening CC(C)(C)C(=O)Nc1nc2cc3c(cc2s1)OCO3 returned Shiga inhibitor 70.6* and Cycloheximide cs 37.0*.
Screening C=CCNC(=S)N1CCN(Cc2ccccc2)CC1 returned Shiga inhibitor -8.5 and Cycloheximide cs -0.9.
Screening O=C(COC(=O)/C=C/c1ccc(Cl)cc1)Nc1ccc2c(c1)OCCO2 returned Shiga inhibitor -3.3, Cycloheximide cs -1.4, MARV entry inh inconclusive and Lassa entry inh 11.4%.
